In PubChem BioAssay (NCATS):
Results filed as inconclusive are left out. Activity calls are given as the source filed them. The call rests on the fitted dose curve; in most records, active means well fitted curve in the direction sought with a large enough effect; inconclusive means small, poorly fitted or top-dose-only effect, or another doubt; inactive means no such curve, though single readings can be large; an effect the other way counts as inactive or inconclusive.

What was measured:
[1] = Quantitative highthroughput screen to assess conditional lethalithy of NOMO1 cells grown in Human Plasma-Like Medium with dialyzed fetal bovine serum (HPLM+ds) (AID 1963878); conditions: NOMO1 AML cells in HPLM+ds, CellTiter-Glo viability, 48 h; series mostly up to 45.8 µM; further: nearly all actives have a fitted effect of over 35% in size; further: potency means the concentration at half of the fitted maximal effect;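 on viability: 100% = DMSO wells and 0% = empty wells on each plate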
In short: (§1)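 Each medium arm—HPLM with 10% dialyzed FBS, or RPMI1640 with 5 mM glucose and 10% untreated or dialyzed FBS—was screened against an 11-point, 3-fold compound titration for 48 h at 37 °C, with CellTiter-Glo luminescence as endpoint.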

[2] = Quantitative highthroughput screen to assess conditional lethalithy of P12 Ichikawa cells grown in Human Plasma-Like Medium with dialyzed fetal bovine serum (HPLM+ds) (AID 1963879); conditions: ATP luminescence, 48 h; Potency: viability; series mostly up to 45.8 µM; further: nearly all actives have a fitted effect of over 35% in size
In short: as §1

[3] = Quantitative highthroughput screen to assess conditional lethalithy of P12 Ichikawa cells grown in RPMI1640 with untreated serum (RPMI+s) (AID 1963881); conditions: ATP luminescence, 48 h; Potency: viability; series mostly up to 45.8 µM; further: nearly all actives have a fitted effect of over 35% in size; further: potency means the concentration at half of the fitted maximal effect;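 on viability: 100% = DMSO wells and 0% = empty wells without cells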
In short: as §1

[4] = Quantitative highthroughput screen to assess conditional lethalithy of SEM cells grown in Human Plasma-Like Medium with dialyzed fetal bovine serum (HPLM+ds) (AID 1963882); conditions: SEM B-ALL cells in HPLM+ds, CellTiter-Glo viability, 48 h; series mostly up to 45.8 µM; further: nearly all actives have a fitted effect of over 35% in size; further: potency means the concentration at half of the fitted maximal effect
In short: as §1

[5] = Quantitative highthroughput screen to assess conditional lethalithy of SEM cells grown in RPMI1640 with dialyzed fetal bovine serum (RPMI+ds) (AID 1963884); conditions: SEM B-ALL cells, RPMI+dialyzed FBS, CellTiter-Glo viability, 48 h; series mostly up to 45.8 µM; further: nearly all actives have a fitted effect of over 35% in size; further: potency means the concentration at half of the fitted maximal effect;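 on viability: 100% = DMSO control wells and 0% = empty wells without cells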
In short: as §1

[6] = Quantitative highthroughput screen to assess conditional lethalithy of NOMO1 cells grown in RPMI1640 with dialyzed fetal bovine serum (RPMI+ds) (AID 1963877); conditions: NOMO1 in RPMI+dialyzed FBS viability, ATP luminescence, 48 h; series mostly up to 45.8 µM; further: nearly all actives have a fitted effect of over 30% in size; further: potency means the concentration at half of the fitted maximal effect;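 on viability: 100% = DMSO control wells and 0% = empty wells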
In short: as §1

[7] = Quantitative highthroughput screen to assess conditional lethalithy of P12 Ichikawa cells grown in RPMI1640 with dialyzed fetal bovine serum (RPMI+ds) (AID 1963880); conditions: ATP luminescence, 48 h; Potency: P12-Ichikawa viability; series mostly up to 45.8 µM
In short: as §1

[8] = Quantitative highthroughput screen to assess conditional lethalithy of SEM cells grown in RPMI1640 with unreated serum (RPMI+s) (AID 1963883); conditions: SEM B-ALL cells, CellTiter-Glo viability, 48 h; series mostly up to 45.8 µM; further: nearly all actives have a fitted effect of over 35% in size; further: potency means the concentration at half of the fitted maximal effect;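 on viability: 100% = DMSO wells and 0% = empty wells without cells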
In short: as §1

[9] = Cellular viability qHTS for adrenocortical cancer (ACC) cell line SW-13 (AID 1963989); conditions: SW-13 ACC cells viability, CellTiter-Glo, 48 h; activity (max response): hits give low values;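 further: cells grown in serum-free medium with ITS supplement; on the % scale 0 is the no-effect control and ±100 the full control effect; nearly all actives have a fitted effect of over 65% in size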
In short: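 48 h treatment, SW-13 in ITS/DMEM serum-free; doses up to 46 uM; readout CellTiter-Glo luminescence; curve fit four-parameter logistic.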

[10] = Cellular viability qHTS for adrenocortical cancer (ACC) cell line NCI-H295R (AID 1963990); conditions: CellTiter-Glo ATP luminescence, 48 h; series mostly up to 46.1 µM;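 further: 0% = DMSO only wells and -100% = full killing with cytotoxic reference compound; nearly all actives have a fitted effect of over 60% in size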
In short: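 Compound titrations (up to 46 uM final) are applied to NCI-H295R cultures for 48 h at 37C. Viable cell number is estimated by CellTiter-Glo signal, normalised to DMSO and doxorubicin controls.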

CC(=O)Nc1sc2c(c1-c1nc3ccccc3s1)CNC2
inactive: Potency [1] | Potency [2]
active: Potency [3] 16.6 µM | Potency [4] 18.7 µM | Potency [5] 18.7 µM

CC(C)(O)CC[C@@H](O)[C@](C)(O)[C@H]1CC[C@@]2(O)C3=CC(=O)[C@@H]4C[C@@H](O)[C@@H](O)C[C@]4(C)[C@@H]3CC[C@]12C
inactive: Potency [6] | Potency [2] | Potency [7] | Potency [3] | Potency [8] | Potency [5]

CCN1CCCC1CNC(=O)c1cc(S(N)(=O)=O)ccc1OC (stereo unspecified)
inactive: Potency [6] | Potency [2] | Potency [7] | Potency [3]

CC[C@]1(O)C[C@@H]2CN(CCc3c([nH]c4ccccc34)[C@@](C(=O)OC)(c3cc4c(cc3OC)N(C=O)[C@@H]3C45CCN4CC=C[C@](CC)([C@H]45)[C@@H](OC(C)=O)[C@]3(O)C(=O)OC)C2)C1 (stereo partly specified)
inactive: Potency [1] | Potency [2] | Potency [3]

Oc1cc(O)cc(C=Cc2ccc(O)c(O)c2)c1
inactive: Potency [6]
active: Potency [8] 18.7 µM

COc1ccc(-c2coc3cc(O)ccc3c2=O)cc1
inactive: Potency [6] | Potency [2] | Potency [7] | Potency [3] | Potency [4] | Potency [8] | Potency [5]

N#Cc1ccc(COC[C@H]2O[C@@H](n3c(NCc4ccc(Cl)c(Cl)c4)nc4c(N)ncnc43)[C@@H](O)[C@@H]2O)cc1
active: Potency [1] 7.43 µM
inactive: Potency [2] | Potency [4]

NC(=O)C1CCCc2c1[nH]c1ccc(Cl)cc21 (stereo unspecified)
active: Potency [6] 8.33 µM | Potency [1] 5.9 µM | Potency [4] 2.35 µM | Potency [8] 5.26 µM
inactive: activity (max response) [9] -13.4% | Potency [10]

COc1cc(Cl)cn2c(-c3cccc(NC4CNC4)n3)cnc12
inactive: Potency [1] | Potency [2] | Potency [7] | Potency [3] | Potency [5]
